KCNQ2 inh: blocks the rat KCNQ2 potassium channel | O88943 | CHO-K1 KCNQ2, FluxOR thallium flux, 20 min; hits give low values | B-score at 10 µM | 310,000 tested, 1.1% active | AID 2156;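 active = fluorescence ratio B-score at most minus 3 library SDs, with starting brightness B-score within 2 library SDs, cut at about -5.5 in these data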
KCNQ2 pot: potentiators of rat KCNQ2 potassium channel | O88943 | CHO-K1 KCNQ2, FluxOR thallium flux fluorescence; hits give high values | B-score at 10 µM | 310,000 tested, 0.54% active | AID 2239;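 active = fluorescence ratio B-score at least 3 SD of library B-scores, with initial fluorescence B-score within 3 of them, cut at about 5.3 in these data; same plate scores as AID 2156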;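 note: B-score of peak minus minimum over baseline fluorescence ratio after K+ and Tl+ stimulus; positive B-score means potentiation of KCNQ2 with more thallium influx and brighter signal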
KCNQ2 inh conf: rat KCNQ2 channel inhibition, confirmatory screen; shares compounds with KCNQ2 inh; KCNQ2-expressing cells, thallium flux; hits give low values; activity change, negative = inhibition, % at 10 µM; 1,000 tested, 57% active;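 note: 0% = vehicle wells and values are ratio percent relative to vehicle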
KCNQ1 spec: KCNQ2 inhibitor that also affects human KCNQ1 channel; shares compounds with KCNQ2 inh; KCNQ1-expressing cells, FluxOR thallium flux fluorescence; hits give low values; activity change, negative = inhibition, % at 10 µM; 1,000 tested, 15% active; AID 493026;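 active = activity change at least 3 SD of negative controls below their mean in both duplicate wells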;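 note: CHO cells stably transfected with KCNQ1 and depolarized by potassium stimulus; peak minus minimum fluorescence over baseline after thallium addition; 0% = vehicle negative control and -100% = blank without thallium stimulus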
Target sequence (P51787 whole entry, looked up): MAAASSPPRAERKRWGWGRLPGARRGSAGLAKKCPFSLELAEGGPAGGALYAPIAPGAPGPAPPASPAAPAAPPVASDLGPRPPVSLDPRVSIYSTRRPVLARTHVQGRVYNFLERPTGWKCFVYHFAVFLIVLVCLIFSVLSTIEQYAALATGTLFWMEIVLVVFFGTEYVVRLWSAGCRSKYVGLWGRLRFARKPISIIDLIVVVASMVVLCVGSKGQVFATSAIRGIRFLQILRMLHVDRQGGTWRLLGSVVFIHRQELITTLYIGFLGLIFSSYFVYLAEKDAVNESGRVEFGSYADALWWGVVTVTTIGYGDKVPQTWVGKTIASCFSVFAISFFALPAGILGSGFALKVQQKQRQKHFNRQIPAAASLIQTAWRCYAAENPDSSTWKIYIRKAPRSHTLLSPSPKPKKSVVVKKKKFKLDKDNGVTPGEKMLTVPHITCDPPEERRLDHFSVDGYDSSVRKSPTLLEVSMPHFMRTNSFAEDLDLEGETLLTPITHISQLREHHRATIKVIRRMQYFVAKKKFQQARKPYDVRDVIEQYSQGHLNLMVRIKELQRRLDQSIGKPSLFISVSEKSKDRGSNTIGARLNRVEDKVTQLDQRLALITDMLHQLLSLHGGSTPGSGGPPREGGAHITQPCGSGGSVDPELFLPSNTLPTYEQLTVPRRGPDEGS
CHO Tl ctr: counter-screen for KCNQ2 inhibitors: effect in parental CHO cells; AID 493029; shares compounds with KCNQ2 inh; activity change, % at 10 µM; 1,000 tested, 14% active; thallium flux counter-screen; hits give low values;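 note: 0% = vehicle negative controls with stimulus buffer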
KCNQ2 patch conf: confirmation of rat KCNQ2 potassium channel inhibitors; calls only at 10 µM; 550 tested, 49% active; shares compounds with KCNQ2 inh; KCNQ2-expressing cells, automated patch clamp current
Numbers without * were called inactive; i = inactive; · = no result given; + = active, no number. This is a sample that favours compounds with a hit; in the whole collection about 1.6% have one here. Unless noted, the rule behind the calls is not given here.

SMILES	KCNQ2 inh	KCNQ2 pot	KCNQ2 inh conf	KCNQ1 spec	CHO Tl ctr	others
COc1cc2cc(C(c3nnnn3C3CCCCC3)N(C)C3CCCCC3)c(=O)[nH]c2cc1OC (centres undefined)	-11*	-11	i	i	i
CCOc1ccc2c(c1)-c1c(ssc1=S)C(C)(C)N2C(=O)c1ccco1	-8.8*	-8.8	i	i	i
CC(=O)Nc1ccc(/C(C)=N/Nc2nc(N3CCOCC3)nc(N3CCOCC3)n2)cc1	i	·	·	·	·
COc1cc(OC)cc(C(=O)Nc2cccnc2)c1	i	1.1	·	·	·
COc1ccc(-c2cc(C(=O)N3CCCC3)c3ccccc3n2)cc1	i	·	·	·	·
Cc1cc(-c2ccc(C(C)C)c(S(=O)(=O)N3CCC(C)CC3)c2)on1	-8.4*	-8.4	-16%*	i	i	KCNQ2 patch conf=i
Cc1ccc(NC(=O)C(OC(=O)c2cc(C)oc2C)c2ccccc2)cc1 (centres undefined)	i	·	·	·	·
C=CCC1(CC=C)CCCN1C(=O)c1cc(COc2cccc(C(F)(F)F)c2)on1	-9.5*	-9.5	-34%*	-30%*	-28%*	KCNQ2 patch conf=+
Cc1ccc(NC(=O)CN2CCCC2)c2c1CC(C)(C)O2	i	1.2	·	·	·
Cc1cccc(C)c1OC1(c2ccccc2)OC(=O)c2ccccc21 (centres undefined)	-8.6*	-8.6	i	i	i
CC(C)Sc1nc2sccc2c(=O)n1-c1ccccc1	i	·	·	·	·
CC(C)(CNC(=O)Cc1ccc(Cl)cc1Cl)N1CCCCC1	i	1.5	·	·	·
Cc1ccc(C23CC4CC(CC(C(N)=O)(C4)C2)C3)cc1	i	2	·	·	·
CCOC(=O)CNc1c(-c2ccccc2)nc2ccc(Cl)cn12	-7*	-7	-32%*	i	i	KCNQ2 patch conf=+
c1ccc(CN(Cc2cccs2)C(c2cccs2)c2nnnn2C2CCCC2)cc1 (centres undefined)	-8.2*	-8.2	i	i	i
Cc1ccccc1OCc1nc2ccccc2c(=O)n1/N=C/c1ccco1	-8.9*	-8.9	-33%*	i	i	KCNQ2 patch conf=+
Cc1cccc(-n2nnnc2SCc2csc(-c3ccccc3)n2)c1	-7.2*	-7.2	-32%*	i	i	KCNQ2 patch conf=+
O=C(CCc1nnc2ccc(N3CCC4(CC3)OCCO4)nn12)N1CCCCC1	i	2.1	·	·	·
COc1ccc2[nH]c3c(c2c1)CCN1C(=O)N([C@@H](C)C(=O)NC2CCCCC2C)C(=O)[C@]31C (some centres undefined)	i	·	·	·	·
CN1CCN(CC(=O)N2CCn3c4c(c5cc(C6CCCCC6)ccc53)CCCC42)CC1 (centres undefined)	-13*	-13	-30%*	i	i	KCNQ2 patch conf=i
CC(C)(C)OC(=O)N1CCC[C@H]1c1nnc(SCc2ccc(Cl)cc2Cl)o1	-7.2*	-7.2	i	i	i
NC(N)=N/N=C/c1ccccc1	i	·	·	·	·
Cc1ccc(S(=O)(=O)CCC(=O)c2ccc(F)cc2)cc1	i	·	·	·	·
Cc1ccc(S(=O)(=O)c2ccc(Cl)cc2)cc1S(=O)(=O)N(C)CC(=O)O	i	1.1	·	·	·
CCCn1c2ccccc2c2cnn(CC(=O)N(CC)CC)c(=O)c21	i	·	·	·	·
SMILES	KCNQ2 inh	KCNQ2 pot	KCNQ2 inh conf	KCNQ1 spec	CHO Tl ctr	others
CC(C)(C)N1CC(c2nc3ccccc3n2CCOc2ccccc2)CC1=O (centres undefined)	i	1.5	·	·	·
COc1ccc(CCNC(=O)c2cc(-c3ccco3)nc3ccccc23)cc1	-8.2*	-8.2	-27%*	i	i	KCNQ2 patch conf=+
CN(C)CCN(C(=O)c1ccc2c(c1)OCCO2)c1nc2ccc(Cl)cc2s1	i	0.29	·	·	·
COc1ccccc1C1(O)C(=O)Nc2ccc(C)cc21 (centres undefined)	i	0.14	·	·	·
COc1ccccc1CN1CCC(n2nccc2NC(=O)CCOc2ccccc2)CC1	i	·	·	·	·
O=C(CNCc1ccc(F)cc1)Nc1ccc(C(=O)N2CCCCC2)cc1	i	1	·	·	·
COc1ccc(OC)c(NS(=O)(=O)c2ccc3c(c2)C(C)(C)C(=O)N3C)c1	i	·	·	·	·
COc1ccc(OC2CCN(S(=O)(=O)c3cccc(F)c3)CC2)cc1	i	·	·	·	·
CN(C)c1oc(-c2ccccc2Cl)nc1P(=O)(c1ccccc1)c1ccccc1	-9.5*	-9.5	-39%*	-31%*	-24%*	KCNQ2 patch conf=+
Cc1ccc2c(CN3CCCCC3C)cc(=O)oc2c1 (centres undefined)	i	0.02	·	·	·
COc1ccccc1C(=O)N(C)c1nnc(-c2ccccc2)s1	i	0.09	·	·	·
N#CC(C(N)=O)=C1CCCCC1	i	0.23	·	·	·
OCC1(CCOc2ccccc2)CCN(Cc2nc3ccc(F)cc3[nH]2)CC1	i	0.3	·	·	·
CC(C)c1ccc(-c2c(NCCc3ccccc3)c(=O)c2=O)cc1	i	0.46	·	·	·
Clc1ccc(/C(Cc2nc3ccccc3[nH]2)=N\Nc2ccccc2)cc1	-6.6*	-6.6	-38%*	i	i	KCNQ2 patch conf=i
CC1CN(C(=O)c2cc(S(=O)(=O)N(C)c3ccc(F)cc3)ccc2Cl)CC(C)O1 (centres undefined)	i	0.32	·	·	·
CCN(CC(=O)Nc1ccc(S(=O)(=O)N2CCCCC2)cc1)Cc1ccccc1	i	·	·	·	·
COc1ccccc1N1CCN(C2=Nc3cccc4cccc2c34)CC1	-9*	-9	-34%*	i	i	KCNQ2 patch conf=+
CC1(C)Cc2c(C#N)c(NC3CCCCC3)nc(-c3ccco3)c2CO1	-13*	-13	i	i	i
Cc1ccnc(NC(=O)CCC(=O)N(CC(=O)NCCc2ccccc2)c2ccccc2F)c1	i	·	·	·	·
c1ccc(-c2ccccc2OCCN2CCCC2)cc1	i	·	·	·	·
CCCCCCCC[n+]1cccc2c3ccccc3ccc21	i	0.04	·	·	·
COc1c(Cl)cc(-c2noc(C)c2C(=O)NCc2ccccc2)cc1Cl	i	4.4	·	·	·
COC(=O)N(NC(=O)C(O)(c1ccccc1)c1ccccc1)c1ccccc1	-7*	-7	i	i	i
Cc1cc(C)n(-c2nc3ccccc3nc2N2CCN(C(=O)c3ccc(F)cc3)CC2)n1	i	·	·	·	·
CN1CCN(S(=O)(=O)c2cccs2)CC1	i	0.11	·	·	·
O=C1CC(c2ccco2)Cc2nc(N3CCc4ccccc4C3)ncc21 (centres undefined)	-10*	-10	-27%*	i	i	KCNQ2 patch conf=i
CSCC[C@H](NC(=O)OC(C)(C)C)c1nnc(SCc2cccc(F)c2)o1	i	·	·	·	·
